# Key:
# Experiment in all cases: SPOT peptide array binding signal intensity (averaged, normalized) (arbitrary units (background-subtracted, floor 0; scale differs between SH3 domains)); higher = stronger binding of the SH3 domain to the peptide
# [1] = biological target: AgAbp1
# Outline: (§1)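 Detection of bound protein relied on anti-GST antibody, an HRP anti-mouse secondary and luminol, with imaging and quantification in Genespotter. The bound protein was GST-fused SH3 domains from four yeast species, incubated at 10 μg/ml overnight at 4°C in TBS-based blocking buffer on cellulose membranes carrying synthetic 15-mer peptides with cysteines replaced by serines. Binding signal is normalized, background-subtracted spot intensity averaged over replicates, in arbitrary units that differ between domains.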
# [2] = biological target: AgBbc1
# Outline: as §1
# [3] = biological target: AgBem1-D1
# Outline: as §1
# [4] = biological target: AgBzz1-D1
# Outline: as §1
# [5] = biological target: AgBzz1-D2
# Outline: as §1
# [6] = biological target: AgCyk3
# Outline: as §1
# [7] = biological target: AgFus1
# Outline: as §1
# [8] = biological target: AgHof1
# Outline: as §1
# [9] = biological target: AgHse1
# Outline: as §1
# [10] = biological target: AgLsb1
# Outline: as §1
# [11] = biological target: AgLsb4
# Outline: as §1
# [12] = biological target: AgMyo5
# Outline: as §1
# [13] = biological target: AgNbp2
# Outline: as §1
# [14] = biological target: AgRvs167
# Outline: as §1
# [15] = biological target: AgSho1
# Outline: as §1
# [16] = biological target: AgSla1-D1-D2
# Outline: as §1
# [17] = biological target: AgSla1-D3
# Outline: as §1
# [18] = biological target: CaAbp1-D1
# Outline: as §1
# [19] = biological target: CaAbp1-D2
# Outline: as §1
# [20] = biological target: CaBbc1
# Outline: as §1
# [21] = biological target: CaBem1-D1
# Outline: as §1
# [22] = biological target: CaBzz1-D1
# Outline: as §1
# [23] = biological target: CaBzz1-D2
# Outline: as §1
# [24] = biological target: CaCyk3
# Outline: as §1
# [25] = biological target: CaFus1
# Outline: as §1
# [26] = biological target: CaHof1
# Outline: as §1
# [27] = biological target: CaHse1
# Outline: as §1
# [28] = biological target: CaLsb1
# Outline: as §1
# [29] = biological target: CaLsb4
# Outline: as §1
# [30] = biological target: CaMyo5
# Outline: as §1
# [31] = biological target: CaNbp2
# Outline: as §1
# [32] = biological target: CaRvs167
# Outline: as §1
# [33] = biological target: CaRvs167-3
# Outline: as §1
# [34] = biological target: CaSho1
# Outline: as §1
# [35] = biological target: CaSla1-D1-D2
# Outline: as §1
# [36] = biological target: CaSla1-D3
# Outline: as §1
# [37] = biological target: ScAbp1
# Outline: as §1
# [38] = biological target: ScBbc1
# Outline: as §1
# [39] = biological target: ScBem1-D1
# Outline: as §1
# [40] = biological target: ScBzz1-D1
# Outline: as §1
# [41] = biological target: ScBzz1-D2
# Outline: as §1
# [42] = biological target: ScCyk3
# Outline: as §1
# [43] = biological target: ScFus1
# Outline: as §1
# [44] = biological target: ScHof1
# Outline: as §1
# [45] = biological target: ScHse1
# Outline: as §1
# [46] = biological target: ScLsb1
# Outline: as §1
# [47] = biological target: ScLsb2
# Outline: as §1
# [48] = biological target: ScLsb3
# Outline: as §1
# [49] = biological target: ScLsb4
# Outline: as §1
# [50] = biological target: ScMyo3
# Outline: as §1
# [51] = biological target: ScMyo5
# Outline: as §1
# [52] = biological target: ScNbp2
# Outline: as §1
# [53] = biological target: ScPex13
# Outline: as §1
# [54] = biological target: ScRvs167
# Outline: as §1
# [55] = biological target: ScSho1
# Outline: as §1
# [56] = biological target: ScSla1-D1-D2
# Outline: as §1
# [57] = biological target: ScSla1-D3
# Outline: as §1
# [58] = biological target: SpAbp1-D1
# Outline: as §1
# [59] = biological target: SpBbc1
# Outline: as §1
# [60] = biological target: SpBzz1-D1
# Outline: as §1
# [61] = biological target: SpBzz1-D2
# Outline: as §1
# [62] = biological target: SpCyk3
# Outline: as §1
# [63] = biological target: SpHof1
# Outline: as §1
# [64] = biological target: SpHof1-2
# Outline: as §1
# [65] = biological target: SpHof1-3
# Outline: as §1
# [66] = biological target: SpHse1
# Outline: as §1
# [67] = biological target: SpLsb1
# Outline: as §1
# [68] = biological target: SpLsb4
# Outline: as §1
# [69] = biological target: SpMyo1
# Outline: as §1
# [70] = biological target: SpNbp2
# Outline: as §1
# [71] = biological target: SpPex13
# Outline: as §1
# [72] = biological target: SpRvs167
# Outline: as §1
# [73] = biological target: SpSla1-D1-D2
# Outline: as §1
# [74] = biological target: SpSla1-D3
# Outline: as §1
binder,measurement,setting,value
RTIRKLPLMSLSEYF,SPOT peptide array binding signal intensity,[1],7.5
same,SPOT peptide array binding signal intensity,[2],14.5
same,SPOT peptide array binding signal intensity,[3],106
same,SPOT peptide array binding signal intensity,[4],8
same,SPOT peptide array binding signal intensity,[5],21
same,SPOT peptide array binding signal intensity,[6],0.5
same,SPOT peptide array binding signal intensity,[7],345
same,SPOT peptide array binding signal intensity,[8],34.5
same,SPOT peptide array binding signal intensity,[9],356
same,SPOT peptide array binding signal intensity,[10],≤ 0
same,SPOT peptide array binding signal intensity,[11],61.5
same,SPOT peptide array binding signal intensity,[12],0.25
same,SPOT peptide array binding signal intensity,[13],379
same,SPOT peptide array binding signal intensity,[14],3
same,SPOT peptide array binding signal intensity,[15],122
same,SPOT peptide array binding signal intensity,[16],46
same,SPOT peptide array binding signal intensity,[17],8
same,SPOT peptide array binding signal intensity,[18],285
same,SPOT peptide array binding signal intensity,[19],123
same,SPOT peptide array binding signal intensity,[20],42.5
same,SPOT peptide array binding signal intensity,[21],66.5
same,SPOT peptide array binding signal intensity,[22],82.5
same,SPOT peptide array binding signal intensity,[23],63.5
same,SPOT peptide array binding signal intensity,[24],59
same,SPOT peptide array binding signal intensity,[25],942
same,SPOT peptide array binding signal intensity,[26],≤ 0
same,SPOT peptide array binding signal intensity,[27],121
same,SPOT peptide array binding signal intensity,[28],4.5
same,SPOT peptide array binding signal intensity,[29],282
same,SPOT peptide array binding signal intensity,[30],6
same,SPOT peptide array binding signal intensity,[31],571
same,SPOT peptide array binding signal intensity,[32],42.5
same,SPOT peptide array binding signal intensity,[33],4.75
same,SPOT peptide array binding signal intensity,[34],668
same,SPOT peptide array binding signal intensity,[35],152
same,SPOT peptide array binding signal intensity,[36],98.2
same,SPOT peptide array binding signal intensity,[37],23
same,SPOT peptide array binding signal intensity,[38],5.25
same,SPOT peptide array binding signal intensity,[39],48
same,SPOT peptide array binding signal intensity,[40],15
same,SPOT peptide array binding signal intensity,[41],21
same,SPOT peptide array binding signal intensity,[42],28.5
same,SPOT peptide array binding signal intensity,[43],328
same,SPOT peptide array binding signal intensity,[44],3
same,SPOT peptide array binding signal intensity,[45],1080
same,SPOT peptide array binding signal intensity,[46],2
same,SPOT peptide array binding signal intensity,[47],≤ 0
same,SPOT peptide array binding signal intensity,[48],639
same,SPOT peptide array binding signal intensity,[49],92
same,SPOT peptide array binding signal intensity,[50],2.5
same,SPOT peptide array binding signal intensity,[51],4.5
same,SPOT peptide array binding signal intensity,[52],556
same,SPOT peptide array binding signal intensity,[53],54.2
same,SPOT peptide array binding signal intensity,[54],71.7
same,SPOT peptide array binding signal intensity,[55],1040
same,SPOT peptide array binding signal intensity,[56],290
same,SPOT peptide array binding signal intensity,[57],58.2
same,SPOT peptide array binding signal intensity,[58],85.5
same,SPOT peptide array binding signal intensity,[59],1
same,SPOT peptide array binding signal intensity,[60],109
same,SPOT peptide array binding signal intensity,[61],1
same,SPOT peptide array binding signal intensity,[62],8.5
same,SPOT peptide array binding signal intensity,[63],239
same,SPOT peptide array binding signal intensity,[64],18
same,SPOT peptide array binding signal intensity,[65],327
same,SPOT peptide array binding signal intensity,[66],458
same,SPOT peptide array binding signal intensity,[67],3.5
same,SPOT peptide array binding signal intensity,[68],816
same,SPOT peptide array binding signal intensity,[69],7
same,SPOT peptide array binding signal intensity,[70],484
same,SPOT peptide array binding signal intensity,[71],26
same,SPOT peptide array binding signal intensity,[72],20
same,SPOT peptide array binding signal intensity,[73],≤ 0
same,SPOT peptide array binding signal intensity,[74],19
PAPPPPPRASRPTPN,SPOT peptide array binding signal intensity,[1],7.5
same,SPOT peptide array binding signal intensity,[2],438
same,SPOT peptide array binding signal intensity,[3],19.5
same,SPOT peptide array binding signal intensity,[4],57
same,SPOT peptide array binding signal intensity,[5],8
same,SPOT peptide array binding signal intensity,[6],1
same,SPOT peptide array binding signal intensity,[7],≤ 0
same,SPOT peptide array binding signal intensity,[8],0.5
same,SPOT peptide array binding signal intensity,[9],1.5
same,SPOT peptide array binding signal intensity,[10],6.5
same,SPOT peptide array binding signal intensity,[11],185
same,SPOT peptide array binding signal intensity,[12],≤ 0
same,SPOT peptide array binding signal intensity,[13],111
same,SPOT peptide array binding signal intensity,[14],34.2
same,SPOT peptide array binding signal intensity,[15],≤ 0
same,SPOT peptide array binding signal intensity,[16],3.5
same,SPOT peptide array binding signal intensity,[17],2
same,SPOT peptide array binding signal intensity,[18],24.5
same,SPOT peptide array binding signal intensity,[19],3
same,SPOT peptide array binding signal intensity,[20],657
same,SPOT peptide array binding signal intensity,[21],21
same,SPOT peptide array binding signal intensity,[22],934
same,SPOT peptide array binding signal intensity,[23],162
same,SPOT peptide array binding signal intensity,[24],21
same,SPOT peptide array binding signal intensity,[25],45.5
same,SPOT peptide array binding signal intensity,[26],17.5
same,SPOT peptide array binding signal intensity,[27],3.5
same,SPOT peptide array binding signal intensity,[28],0.5
same,SPOT peptide array binding signal intensity,[29],939
same,SPOT peptide array binding signal intensity,[30],1.5
same,SPOT peptide array binding signal intensity,[31],39.5
same,SPOT peptide array binding signal intensity,[32],223
same,SPOT peptide array binding signal intensity,[33],6.25
same,SPOT peptide array binding signal intensity,[34],3.5
same,SPOT peptide array binding signal intensity,[35],242
same,SPOT peptide array binding signal intensity,[36],3.75
same,SPOT peptide array binding signal intensity,[37],3
same,SPOT peptide array binding signal intensity,[38],72.5
same,SPOT peptide array binding signal intensity,[39],2
same,SPOT peptide array binding signal intensity,[40],36
same,SPOT peptide array binding signal intensity,[41],24
same,SPOT peptide array binding signal intensity,[42],2
same,SPOT peptide array binding signal intensity,[43],10
same,SPOT peptide array binding signal intensity,[44],56.2
same,SPOT peptide array binding signal intensity,[45],6
same,SPOT peptide array binding signal intensity,[46],49.2
same,SPOT peptide array binding signal intensity,[47],3.5
same,SPOT peptide array binding signal intensity,[48],1110
same,SPOT peptide array binding signal intensity,[49],394
same,SPOT peptide array binding signal intensity,[50],40.5
same,SPOT peptide array binding signal intensity,[51],22
same,SPOT peptide array binding signal intensity,[52],10.5
same,SPOT peptide array binding signal intensity,[53],304
same,SPOT peptide array binding signal intensity,[54],966
same,SPOT peptide array binding signal intensity,[55],45
same,SPOT peptide array binding signal intensity,[56],565
same,SPOT peptide array binding signal intensity,[57],1.5
same,SPOT peptide array binding signal intensity,[58],14.5
same,SPOT peptide array binding signal intensity,[59],1
same,SPOT peptide array binding signal intensity,[60],208

# From the supplement of paper PMC4466140
